The results in this text go back to article PMC4336329 (PLoS ONE, 2015).

The whole screen tested about 310,000 compounds, of which about 14,000 (4.5%) showed an effect of 50% or more. Effects have a minus sign here. The full list was thinned out, with strong results kept by preference.
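Further: peak tail current of the secondary pulse compared with the same well before compound.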

The target of the test is human ether-à-go-go-related gene (hERG) potassium channel (human, UniProt Q12809). The test is described as follows: primary screen, population patch clamp on CHO cells stably expressing hERG; higher = less effect of the substance.
Chain of human ether-à-go-go-related gene (hERG) potassium channel (Q12809 whole entry, looked up): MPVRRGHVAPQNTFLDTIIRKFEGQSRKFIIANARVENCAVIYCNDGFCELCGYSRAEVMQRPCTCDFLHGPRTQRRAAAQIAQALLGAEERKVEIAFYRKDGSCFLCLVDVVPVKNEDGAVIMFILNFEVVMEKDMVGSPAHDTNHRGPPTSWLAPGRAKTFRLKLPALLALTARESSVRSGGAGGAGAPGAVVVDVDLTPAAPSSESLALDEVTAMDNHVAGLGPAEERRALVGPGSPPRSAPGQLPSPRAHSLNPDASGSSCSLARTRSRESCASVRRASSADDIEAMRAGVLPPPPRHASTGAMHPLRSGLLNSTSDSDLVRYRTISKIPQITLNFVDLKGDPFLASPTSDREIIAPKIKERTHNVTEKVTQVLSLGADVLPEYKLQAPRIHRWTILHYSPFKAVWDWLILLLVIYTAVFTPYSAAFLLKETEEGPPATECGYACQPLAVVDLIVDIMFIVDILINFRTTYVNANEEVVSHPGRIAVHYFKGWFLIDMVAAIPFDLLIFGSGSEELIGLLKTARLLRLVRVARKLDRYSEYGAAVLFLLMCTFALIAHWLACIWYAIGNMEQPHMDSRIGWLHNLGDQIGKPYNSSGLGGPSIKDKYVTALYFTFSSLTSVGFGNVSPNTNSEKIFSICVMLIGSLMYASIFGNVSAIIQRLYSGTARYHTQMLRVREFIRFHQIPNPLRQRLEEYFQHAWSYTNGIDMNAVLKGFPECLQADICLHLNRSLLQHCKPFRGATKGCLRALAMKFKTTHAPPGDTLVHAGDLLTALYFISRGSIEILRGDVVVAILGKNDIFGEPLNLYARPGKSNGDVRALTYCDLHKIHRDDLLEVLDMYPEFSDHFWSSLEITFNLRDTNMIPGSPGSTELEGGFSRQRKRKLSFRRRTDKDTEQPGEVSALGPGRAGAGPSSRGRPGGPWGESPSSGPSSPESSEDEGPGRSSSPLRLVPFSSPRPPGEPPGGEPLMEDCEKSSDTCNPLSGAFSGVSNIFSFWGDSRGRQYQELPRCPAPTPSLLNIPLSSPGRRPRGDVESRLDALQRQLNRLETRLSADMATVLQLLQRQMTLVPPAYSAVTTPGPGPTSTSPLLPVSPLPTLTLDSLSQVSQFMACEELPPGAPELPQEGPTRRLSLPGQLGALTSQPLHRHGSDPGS
In the case of `O=C(Nc1cccc(C(=O)O)c1)/C(=C\c1ccc2c(c1)OCO2)NC(=O)c1ccc(Br)cc1`, the “hERG current change (%, negative = inhibition) at 10uM” value is listed as 17.9%.

In the case of `Cc1nn(Cc2n[nH]c(=S)n2Cc2ccccc2)c(C)c1Cl`, the “hERG current change (%, negative = inhibition) at 10uM” value was 14%.

As for `CC(Oc1cc2oc(=O)c3c(c2cc1Cl)CCCC3)C(=O)NCc1ccncc1` (stereo not shown), the “hERG current change (%, negative = inhibition) at 10uM” value turned out to be -41.8%.

In the case of `Cc1nc2ccccc2c(=O)n1-c1ccc([N+](=O)[O-])cc1`, the “hERG current change (%, negative = inhibition) at 10uM” value is given as 7.26%.

Consider `COc1ccc(C(=O)NCCNc2ccc([N+](=O)[O-])cc2)cc1`, for which the “hERG current change (%, negative = inhibition) at 10uM” value was found to be -40.9%.

For the molecule `CCC1CCCCN1S(=O)(=O)c1ccc2[nH]c(=O)ccc2c1` (stereo not shown), the “hERG current change (%, negative = inhibition) at 10uM” value was -60.1%.

As for `O=C(NCC(c1cccnc1)N1CCN(c2ccc(F)cc2)CC1)C1CCCCC1` (stereo not shown), the “hERG current change (%, negative = inhibition) at 10uM” value is -45.5%.

Take `CCCCNC(=O)c1ccc(CNS(=O)(=O)c2ccc(Br)cc2)cc1`: the “hERG current change (%, negative = inhibition) at 10uM” value is 2%.

Turning to `COc1ccccc1C(=O)CC(=O)C(=O)Nc1cccc([N+](=O)[O-])c1C`, the “hERG current change (%, negative = inhibition) at 10uM” value was found to be 8.79%.

For the molecule `Cc1cc(NCc2ccco2)nc(N2CCC(C(=O)NC3CCCCC3)CC2)n1`, the “hERG current change (%, negative = inhibition) at 10uM” value is -71.1%.

`COc1ccc2oc(C(=O)N(C)CCOc3ccccc3)c(C)c2c1`: the “hERG current change (%, negative = inhibition) at 10uM” value was -28.9%.

As for `Cc1nc2sccn2c(=O)c1S(=O)(=O)N1CCN(c2ccc(F)cc2)CC1`, the “hERG current change (%, negative = inhibition) at 10uM” value is given as -70.2%.

As to `CCn1ncc(-c2ccnc3cc(C(=O)O)nn23)c1C`, the “hERG current change (%, negative = inhibition) at 10uM” value is given as 12.6%.

On to `COc1cc(O)c(C(CCN2CCOCC2)c2ccc(N(C)C)cc2)c(OC)c1` (stereo not shown), for which the “hERG current change (%, negative = inhibition) at 10uM” value is on record as 7.96%.

On to `Cc1cc(Cl)c(C)c(S(=O)(=O)N2CCN(CC(=O)N3CCOCC3)CC2)c1Cl`, for which the “hERG current change (%, negative = inhibition) at 10uM” value is recorded as -64.8%.

As for `CC12CCC(C(=O)N3CCCCCC3)(OC1=O)C2(C)C` (stereo not shown), the “hERG current change (%, negative = inhibition) at 10uM” value is 13.1%.

On to `O=C(CSc1nncn1-c1ccccc1)Nc1ccccc1`, for which the “hERG current change (%, negative = inhibition) at 10uM” value is recorded as -0.536%.

In the case of `Cc1cccc(NC(=O)N2CCC(n3nnc4cc(C)ccc43)CC2)c1`, the “hERG current change (%, negative = inhibition) at 10uM” value is on record as -62.9%.

Consider `CSc1ccc(CN(C)Cc2nc3cc(C(F)(F)F)ccc3c(=O)[nH]2)cc1`, for which the “hERG current change (%, negative = inhibition) at 10uM” value is 12.9%.

As to `COc1nc2c(C)cccc2cc1-c1noc(-c2ccco2)n1`, the “hERG current change (%, negative = inhibition) at 10uM” value is -8.01%.

As to `O=C(/C=C/c1ccc([N+](=O)[O-])cc1)Nc1cccnc1`, the “hERG current change (%, negative = inhibition) at 10uM” value was -62.7%.

As to `C/C(=N\NC(=O)c1cccc(S(=O)(=O)N2CCOCC2)c1)c1ccc(C#N)cc1`, the “hERG current change (%, negative = inhibition) at 10uM” value is given as -52.6%.

For `CCN1CCN(CCC(=O)Nc2cccc(C)c2)CC1.Cl`, the “hERG current change (%, negative = inhibition) at 10uM” value is listed as 0.741%.

As to `Nc1ccc(-n2nncc2-c2ccc(Cl)cc2)cc1`, the “hERG current change (%, negative = inhibition) at 10uM” value is -35.9%.

As to `CCOC(=O)c1c(C)n(-c2ccc(F)cc2)c2ccc(O)cc12`, the “hERG current change (%, negative = inhibition) at 10uM” value is recorded as 16.4%.

For `Cc1ccc(C(=O)OCC(=O)Nc2ncc(Cl)cc2Cl)cc1NC(=O)c1ccco1`, the “hERG current change (%, negative = inhibition) at 10uM” value was determined as -48.7%.

For `Cc1ccc(S(=O)(=O)c2nc(Nc3nccs3)sc2Cl)cc1`, the “hERG current change (%, negative = inhibition) at 10uM” value is 11.6%.

As for `Fc1ccc(-c2nnc3ccc(N4CCCC4)nn23)cc1`, the “hERG current change (%, negative = inhibition) at 10uM” value was 5.51%.

Turning to `CCOC(=O)c1c(NC(=S)Nc2ccc(OC)cc2)sc2c1CCC2`, the “hERG current change (%, negative = inhibition) at 10uM” value is recorded as 14%.

`C=CCn1c(COc2ccccc2)nnc1SCC(=O)C(C)(C)C`: the “hERG current change (%, negative = inhibition) at 10uM” value is given as -13.6%.

`Cc1ccc(NC(=O)/C(=C\c2ccc([N+](=O)[O-])cc2)NC(=O)c2ccccc2)cc1`: the “hERG current change (%, negative = inhibition) at 10uM” value turned out to be -38.6%.

As for `Cc1c(C=O)c2ccccc2n1Cc1ccc([N+](=O)[O-])cc1`, the “hERG current change (%, negative = inhibition) at 10uM” value is on record as -78.1%.

On to `CCOC(=O)c1c(C)[nH]c(C)c1S(=O)(=O)NCc1cc(C)ccc1C`, for which the “hERG current change (%, negative = inhibition) at 10uM” value is -6.49%.

As to `O=C(/C=C/c1cccc([N+](=O)[O-])c1)N1CCN(c2ccccc2F)CC1`, the “hERG current change (%, negative = inhibition) at 10uM” value was -38.9%.

In the case of `Cc1nc(N2CCOCC2)c2oc3ccccc3c2n1`, the “hERG current change (%, negative = inhibition) at 10uM” value is -9.35%.

As to `CC(C)Cc1ccc(C(C)C(N)=Nc2ccc(O)cc2)cc1.Cl` (stereo not shown), the “hERG current change (%, negative = inhibition) at 10uM” value is on record as -80.2%.

Regarding `COc1cc2c(cc1OC)CN(CC(=O)NC(=O)NC1CCCCC1)CC2`, the “hERG current change (%, negative = inhibition) at 10uM” value is given as 3.28%.

As for `COCCN(CCOC)S(=O)(=O)c1ccc(C(=O)Nc2ccncc2)cc1`, the “hERG current change (%, negative = inhibition) at 10uM” value is recorded as -11.6%.

`CN(CCc1cn[nH]c1)Cc1nc(C(c2ccccc2)c2ccccc2)no1`: the “hERG current change (%, negative = inhibition) at 10uM” value is listed as -38.5%.

On to `CNC(=O)c1cc(OCC(F)(F)F)ccc1OCC(F)(F)F`, for which the “hERG current change (%, negative = inhibition) at 10uM” value is -4.26%.

In the case of `CS(=O)(=O)O.O.Oc1ccc2c3c1O[C@H]1c4oc5ccccc5c4C[C@@]4(O)[C@@H](C2)N(CC2CC2)CC[C@]314`, the “hERG current change (%, negative = inhibition) at 10uM” value is listed as -76.9%.

As for `COc1ccc(OC)c(NC(=O)COC(=O)c2ccc(OC)c(S(=O)(=O)N3CCCC3)c2)c1`, the “hERG current change (%, negative = inhibition) at 10uM” value is recorded as 16.9%.

As for `Cl.OC(CNCCCN1CCCCC1)COc1ccccc1` (stereo not shown), the “hERG current change (%, negative = inhibition) at 10uM” value is -4.25%.

`CCCOC(=O)Nc1ccccc1C(N)=O`: the “hERG current change (%, negative = inhibition) at 10uM” value is recorded as 4.61%.

Turning to `COc1ccc(/C=N/NC(=O)c2ccco2)cc1Cn1nc(C)cc1C`, the “hERG current change (%, negative = inhibition) at 10uM” value turned out to be -2.47%.

For the molecule `COc1ccc(OCC(=O)NNC(=S)NC(=O)c2ccc([N+](=O)[O-])cc2)cc1`, the “hERG current change (%, negative = inhibition) at 10uM” value is recorded as 15.6%.

On to `COc1ccc(N2CCN(CC(=O)Nc3ccccc3SC)CC2)cc1`, for which the “hERG current change (%, negative = inhibition) at 10uM” value is listed as -5.77%.

As to `O=S1(=O)CCOC[C@H](Cc2ccccc2)N1Cc1ccccc1`, the “hERG current change (%, negative = inhibition) at 10uM” value was -37.8%.

In the case of `Cc1cc(C(=O)NCCC(c2ccccc2)c2ccccc2)c(C)o1`, the “hERG current change (%, negative = inhibition) at 10uM” value is -17.5%.

Take `Cc1ccsc1CN(C)C(=O)C1CCC(=O)N(CCc2cccc(F)c2)C1` (stereo not shown): the “hERG current change (%, negative = inhibition) at 10uM” value is reported as -35.9%.

For `N#Cc1nc(-c2ccccc2Cl)oc1N1CCN(C(=O)c2ccco2)CC1`, the “hERG current change (%, negative = inhibition) at 10uM” value came to -9.47%.

Consider `Nc1ncc(CN2CCCC(C(=O)Nc3ccc(-c4ccco4)cc3)C2)cn1` (stereo not shown), for which the “hERG current change (%, negative = inhibition) at 10uM” value was -17.8%.

In the case of `Cc1cccc(C(=O)NN2S(=O)(=O)c3ccccc3S2(=O)=O)c1`, the “hERG current change (%, negative = inhibition) at 10uM” value was 18.2%.

In the case of `COc1ccc(N(CC(=O)NCc2ccc(Cl)cc2)S(=O)(=O)c2c(C)n[nH]c2C)cc1`, the “hERG current change (%, negative = inhibition) at 10uM” value is on record as -57.4%.

Turning to `CCOCc1c(C(=O)N2CCN(Cc3ccc(Br)s3)CC2)oc2ccccc12`, the “hERG current change (%, negative = inhibition) at 10uM” value is listed as -30.9%.

With `COc1cccc(CC2(CO)CCCN(Cc3cc4ccccc4[nH]3)C2)c1` (stereo not shown), the “hERG current change (%, negative = inhibition) at 10uM” value was -37.5%.

As for `COc1cc(SC)ccc1C(=O)N1CCN(Cc2ccc3c(c2)OCO3)CC1`, the “hERG current change (%, negative = inhibition) at 10uM” value worked out at -34.3%.

With `FC(F)(F)c1ccc2c(c1)nnn2C1CCN(Cc2nnnn2Cc2ccccc2)CC1`, the “hERG current change (%, negative = inhibition) at 10uM” value is on record as -50.9%.

As to `CCCCCNC(=O)c1cccnc1SCC(=O)Nc1ccccc1OC`, the “hERG current change (%, negative = inhibition) at 10uM” value is -65.6%.

For the molecule `CCOc1ccc(C(=O)Nc2c3c(nn2-c2ccc(F)cc2)CS(=O)C3)cc1` (stereo not shown), the “hERG current change (%, negative = inhibition) at 10uM” value is recorded as -1.14%.

Regarding `COc1ccc(NC(=O)c2cc3c(=O)n4ccccc4nc3n2C)cc1OC`, the “hERG current change (%, negative = inhibition) at 10uM” value is recorded as 13.7%.
